Our source for the cytotoxicity call values is the antibiotic and cytotoxicity screens of Wong et al. (2023).

In all, about 39,000 compounds went through this assay and about 3,300 (8.5%) were called active. For the sample, actives were picked, then their nearest neighbours and some compounds at random.

This assay deals with HepG2. The experiment in a line: cytotoxicity call (relative viability < 0.9). As to conditions: 10 µM.
As for `CC(C)=CCC/C(C)=C/CO`, the cytotoxicity call is “inactive”.
With `C[C@H]1CN([C@@H](C)CO)C(=O)CCCn2nncc2CO[C@H]1CN(C)C(=O)Nc1ccc(C(F)(F)F)cc1` the entry was “inactive”; with `O=C(C[C@H]1CC[C@H]2NC[C@@H](O)COC[C@@H]2O1)NCCN1CCCC1`, “inactive”.
Under `C[C@H]1CN([C@@H](C)CO)C(=O)c2cc(C#CCN(C)C)cnc2O[C@@H]1CN(C)S(=O)(=O)c1cn(C)cn1` stands “inactive”.
With `C/C=C/c1cnc2c(c1)C(=O)N([C@@H](C)CO)C[C@H](C)[C@@H](CN(C)S(=O)(=O)c1ccc(OC)cc1)O2` the entry was “inactive”; with `C[C@H](CO)N1C[C@H](C)[C@H](CN(C)S(=O)(=O)c2cccs2)OCCCC[C@H](C)Oc2ccc(NS(=O)(=O)c3cn(C)cn3)cc2C1=O`, “inactive”.
With `C[C@@H]1CCCCO[C@H](CN(C)C(=O)Nc2ccc(C(F)(F)F)cc2)[C@H](C)CN([C@H](C)CO)C(=O)c2cc(NC(=O)Nc3ccccc3)ccc2O1`, the cytotoxicity call was “inactive”.
In the case of `CC[C@@H](C)SSc1ncc[nH]1`, the cytotoxicity call is “inactive”.
Consider `C[C@H]1CN([C@@H](C)CO)C(=O)Cc2cc(NC(=O)Cn3cnnn3)ccc2O[C@H]1CN(C)S(=O)(=O)c1cccs1`, for which the cytotoxicity call was “inactive”.
For the molecule `O=c1nc(Nc2ccccc2)cn[nH]1`, the cytotoxicity call is “inactive”.
On to `CC(=O)O[C@@H]1[C@H](OC(C)=O)N(C(C)=O)C(=O)N1C(C)=O`, for which the cytotoxicity call is “inactive”.
With `C[C@H](CO)N1C[C@H](C)[C@H](CN(C)S(C)(=O)=O)Oc2ccc(NC(=O)CCCCCC(=O)Nc3ccccc3N)cc2CC1=O` the entry was “inactive”; with `C[C@H](CO)N1C[C@H](C)[C@H](CN(C)C(=O)Nc2ccccc2)Oc2ncc(-c3cccc(C(F)(F)F)c3)cc2C1=O`, “inactive”; with `CO[C@@H]1CN(C)C(=O)c2cc(NC(=O)Nc3ccccc3F)ccc2OC[C@H](C)N(Cc2ccccc2C(=O)O)C[C@H]1C`, “inactive”.
Regarding `Cc1noc(C)c1S(=O)(=O)Nc1ccc2c(c1)C(=O)N([C@H](C)CO)C[C@H](C)[C@@H](CN(C)C(=O)Nc1ccccc1)O2`, the cytotoxicity call is “inactive”.
With `CN(C)CCN1CCNCC1` the entry was “inactive”; with `COc1ccc(CN(C)C[C@H]2OCCCC[C@@H](C)Oc3ccc(NC(=O)Nc4ccc(OC)cc4)cc3C(=O)N([C@H](C)CO)C[C@@H]2C)cc1`, “inactive”.
Turning to `O=c1cn[nH]c(Nc2ccccc2)n1`, the cytotoxicity call was “inactive”.
Under `COc1cc(S(C)(=O)=O)ccc1Nc1nc2ccc(-c3ccc(NC(=O)[C@H](C)c4ccc(F)cc4)cc3)cn2n1` stands “inactive”.
Turning to `CCN(CC)CCCC(C)Nc1ccnc2cc(Cl)ccc12.O=P(O)(O)O.O=P(O)(O)O` (stereo not drawn), the cytotoxicity call is “active”.
Consider `C[C@H](CO)N1C[C@H](C)[C@@H](CN(C)S(=O)(=O)c2ccc(F)cc2)Oc2cc(C#Cc3ccc(F)cc3)ccc2S1(=O)=O`, for which the cytotoxicity call is “inactive”.
As for `CCSc1cccc2cccnc12`, the cytotoxicity call is “inactive”.
`COc1ccc(NC(=O)Nc2cccc3c2O[C@H](CN(C)Cc2ccc(Cl)c(Cl)c2)[C@@H](C)CN([C@@H](C)CO)C3=O)cc1`: the cytotoxicity call was “inactive”.
As to `Cc1c(-c2ccc(C(N)=O)c3[nH]c4cc(C(C)(C)O)ccc4c23)cccc1-n1cnc2ccccc2c1=O`, the cytotoxicity call is “active”.
Under `Cn1c(C(=O)N2CCCO[C@@H](Cn3cccn3)C2)cc(=O)n(C)c1=O` stands “inactive”.
Turning to `COc1ccc(CN(C)C[C@@H]2OCCCC[C@@H](C)Oc3ccc(NC(=O)Nc4ccccc4)cc3C(=O)N([C@@H](C)CO)C[C@@H]2C)cc1`, the cytotoxicity call is “inactive”.
Under `C[C@@H]1CN([C@H](C)CO)C(=O)c2cc(NC(=O)CCCN(C)C)ccc2O[C@@H]1CN(C)S(=O)(=O)c1cn(C)cn1` stands “inactive”; under `O=C(O)c1nn(Cc2ccccc2)nc1C(=O)O`, “active”; under `C[C@@H]1CN([C@H](C)CO)C(=O)c2cccc(NC(=O)Nc3ccc(C(F)(F)F)cc3)c2O[C@H]1CN(C)C(=O)Nc1cccc2ccccc12`, “active”.
In the case of `CCC(=O)Nc1ccc2c(c1)OC[C@@H](C)N(S(=O)(=O)c1cn(C)cn1)C[C@@H](C)[C@H](OC)CN(C)C2=O`, the cytotoxicity call is “inactive”.
Under `CC(C)NC(=O)Nc1ccc2c(c1)C(=O)N([C@@H](C)CO)C[C@H](C)[C@H](CN(C)Cc1ccc(C(F)(F)F)cc1)OCCCC[C@@H](C)O2` stands “active”; under `C[C@H]1CN([C@@H](C)CO)S(=O)(=O)c2ccc(-c3ccncc3)cc2O[C@H]1CN(C)Cc1ccc(Oc2ccccc2)cc1`, “inactive”; under `C[C@H](CO)N1C[C@H](C)[C@@H](CN(C)S(=O)(=O)c2cn(C)cn2)Oc2ccc(NC(=O)c3ccncc3)cc2C1=O`, “inactive”.
With `C[C@H]1CN([C@@H](C)CO)C(=O)Cc2cc(NC(=O)Nc3ccc(F)cc3)ccc2O[C@H]1CN(C)C(=O)Nc1ccc(C(F)(F)F)cc1` the entry was “inactive”; with `C[C@@H]1CCCCO[C@H](CN(C)C(=O)Nc2ccc(C(F)(F)F)cc2)[C@@H](C)CN([C@@H](C)CO)C(=O)c2cc(NS(=O)(=O)c3ccccc3)ccc2O1`, “inactive”; with `Cc1ccc(S(=O)(=O)N(C)C[C@@H]2OCCCC[C@H](C)Oc3ccc(NS(C)(=O)=O)cc3C(=O)N([C@@H](C)CO)C[C@H]2C)cc1`, “inactive”.
Turning to `C=CC[C@H](CC(=O)NCCO)C(=O)N[C@H](COC(=O)[C@@H](CC=C)CC(=O)OC(C)(C)C)c1ccccc1`, the cytotoxicity call was “inactive”.
With `C[C@H]1CN([C@@H](C)CO)C(=O)c2c(c3ccccc3n2C)-c2ccccc2CO[C@H]1CN(C)C(=O)Nc1ccc(-c2ccccc2)cc1` the entry was “active”; with `O=C(N1CCOCC1)[C@@]1(CCS(=O)(=O)c2ccccc2)COC(c2ccc(OCCCO)cc2)=N1`, “inactive”; with `C[C@@H]1CCCCO[C@@H](CN(C)C(=O)Nc2cccc3ccccc23)[C@@H](C)CN([C@@H](C)CO)C(=O)c2cc(NC(=O)C3CCCCC3)ccc2O1`, “inactive”.
Under `C[C@@H]1CN([C@@H](C)CO)C(=O)CCCn2cc(nn2)CO[C@@H]1CN(C)S(=O)(=O)c1cn(C)cn1` stands “inactive”; under `COc1ccc(S(=O)(=O)N(C)C[C@H]2Oc3ccc(NS(=O)(=O)c4cn(C)cn4)cc3C(=O)N([C@H](C)CO)C[C@@H]2C)cc1`, “inactive”.
For the molecule `COc1cccc(C#Cc2ccc3c(c2)O[C@H](CN(C)C(=O)c2ccccn2)[C@H](C)CN([C@@H](C)CO)S3(=O)=O)c1`, the cytotoxicity call was “inactive”.
With `COCC(=O)Nc1ccc2c(c1)C(=O)N(C)[C@H]1CC[C@H](CC(=O)N3CCc4ccccc4C3)O[C@H]1CO2` the entry was “active”; with `C[C@H](CO)N1C[C@H](C)[C@@H](CN(C)C(=O)Nc2ccc(C(F)(F)F)cc2)Oc2c(NC(=O)c3nc4ccccc4s3)cccc2C1=O`, “inactive”; with `C[C@H](CO)N1C[C@H](C)[C@H](CN(C)Cc2ccc(C(=O)Nc3ccccc3N)cc2)Oc2ccc(NC(=O)C3CCCCC3)cc2CC1=O`, “inactive”.
With `COc1ccc(C#Cc2ccc3c(c2)[C@@]2(C(=O)N3C(=O)N[C@@H](C)c3ccccc3)[C@H](c3ccc(OCCO)cc3)N3[C@H](c4ccccc4)[C@H](c4ccccc4)OC(=O)[C@H]3[C@@H]2C(=O)O)cc1` the entry was “active”; with `COc1ccccc1CN1C(=O)c2ccccc2[C@@]2(Cc3ccccc3N(Cc3ccccc3)C2=O)[C@@H]1c1ccc(CO)cc1`, “inactive”; with `C[C@H]1CN([C@@H](C)CO)C(=O)Cc2cc(NS(=O)(=O)c3cccs3)ccc2O[C@H]1CN(C)Cc1ccc(-c2ccccc2)cc1`, “inactive”.
With `O=C(N[C@H]1CC[C@H](CCNS(=O)(=O)c2ccccc2)O[C@@H]1CO)c1cnccn1` the entry was “inactive”; with `C[C@H](NC(=O)C[C@@H]1C[C@H]2c3cc(NC(=O)Nc4ccc(C(F)(F)F)cc4)ccc3O[C@H]2[C@@H](CO)O1)c1ccccc1`, “inactive”; with `C[C@@H]1CN([C@@H](C)CO)C(=O)c2cccc(NC(=O)C3CCCCC3)c2O[C@@H]1CN(C)C(=O)Nc1ccc(C(F)(F)F)cc1`, “inactive”.
With `C[C@@H]1CN([C@H](C)CO)S(=O)(=O)c2ccc(C#CC3(O)CCCC3)cc2O[C@H]1CN(C)C(=O)Nc1ccccc1`, the cytotoxicity call is “inactive”.
`CC1(C)OC(=O)C2(C(=O)O1)[C@@H](c1ccc(-c3ccc(C(F)(F)F)cc3)cc1)CC(=O)C[C@H]2c1ccccc1`: the cytotoxicity call is “inactive”.
Under `N[C@H](C(=O)O)[C@H](O)c1ccc(O)c(O)c1` stands “inactive”.
On to `C[C@H]1CN([C@@H](C)CO)C(=O)c2cccc(NC(=O)Nc3ccc(C(F)(F)F)cc3)c2O[C@@H]1CN(C)C(=O)Nc1ccc(C(F)(F)F)cc1`, for which the cytotoxicity call is “active”.
Take `CN(C(=O)CN(CCO)CC(=O)N(C)C(C)(C)Cc1ccccc1)C(C)(C)Cc1ccccc1`: the cytotoxicity call is “active”.
Consider `O=C(CCCCC(=O)N/N=C/c1cc(I)cc(I)c1O)NO`, for which the cytotoxicity call is “inactive”.
Under `COc1ccc(CN(C)C[C@@H]2Oc3ccc(NC(=O)CCCCCC(=O)Nc4ccccc4N)cc3CC(=O)N([C@H](C)CO)C[C@@H]2C)cc1` stands “inactive”; under `C[C@H](CO)N1C[C@H](C)[C@H](CN(C)C(=O)Nc2cccc(C(F)(F)F)c2)OCc2ccccc2-c2ccccc2C1=O`, “inactive”; under `CC(=O)OC1CCC2(C)C(CCC3(C)C2CC=C2C4CC(C)(C)CCC4(C(=O)O)CCC23C)C1(C)C` (stereo not drawn), “inactive”.
Consider `COc1ccc2c3c(n(c2c1)C)[C@H](CO)N(C[C@]13CCN(CC1)Cc1ccccc1F)C(=O)Nc1ccc(cc1)F`, for which the cytotoxicity call is “inactive”.
With `CC(C)N1C[C@H](C)[C@@H](CN(C)Cc2ccc(Oc3ccccc3)cc2)Oc2c(cccc2-c2nn[nH]n2)C1=O` the entry was “inactive”.
On to `C[C@H](CO)N1C[C@H](C)[C@@H](CN(C)Cc2ccncc2)Oc2cc(C#CC(C)(C)O)ccc2S1(=O)=O`, for which the cytotoxicity call is “inactive”.
Under `C=CCC[C@H](Cc1ccc(F)cc1)C(=O)OC[C@@H](NC(=O)[C@@H](CC=C)CC(=O)N(CCO)Cc1ccccc1)c1ccccc1` stands “inactive”; under `Cc1noc(C)c1NC(=O)N(C)C[C@H]1Oc2ccc(NS(=O)(=O)c3cn(C)cn3)cc2CC(=O)N([C@H](C)CO)C[C@@H]1C`, “inactive”; under `COc1ccccc1CNC(=O)C[C@H]1C[C@H]2c3cc(NC(=O)Nc4ccc(C(F)(F)F)cc4)ccc3O[C@H]2[C@@H](CO)O1`, “inactive”.
Under `C[C@H]1CN([C@@H](C)CO)C(=O)Cc2cc(NC(=O)CCC(F)(F)F)ccc2O[C@@H]1CN(C)Cc1ccc(C(F)(F)F)cc1` stands “inactive”.
